High-throughput results (PubChem)
Sfp inh: qHTS Assay for Inhibitors of Bacillus subtilis Sfp phosphopantetheinyl transferase (PPTase); 310,000 tested, 3.5% active; Potency, µM, for inactives: largest response in the series, negative = inhibition, most hits filed as inhibitors; AID 1490, 2009; 4'-phosphopantetheinyl transferase ffp (Bacillus subtilis), Q9F4F7; Biochemical Sfp PPTase activity, qHTS;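 note: the enzyme is Sfp with the accession as filed and its product quenches rhodamine fluorescence; 0% = enzyme reaction without inhibitor and -100% = no enzyme wells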
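Sfp 15 nM + cpd, 15 min RT; start w/ rhodamine-CoA 5 uM, BHQ-2-YbbR 12.5 uM (final); 50 mM Hepes pH 7.6, 10 mM MgCl2, 0.01% NP-40, 0.01% BSA; read 525/598 nm at 0 and 30 min.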
Tau ThT inhib: qHTS for Inhibitors of Tau Fibril Formation, Thioflavin T Binding | Microtubule-associated protein tau (Homo sapiens), P10636 | recombinant tau K18 P301L, heparin-induced fibrillization, ThT fluorescence | Potency, µM (series often up to 57.4 µM), without a hit: top-dose activity, negative = inhibition, actives largely listed as inhibitors | 270,000 tested, 2.1% active; note: nearly all actives have a fitted effect of over 55% in size
Target sequence (P10636 561-689 P618L limits assumed): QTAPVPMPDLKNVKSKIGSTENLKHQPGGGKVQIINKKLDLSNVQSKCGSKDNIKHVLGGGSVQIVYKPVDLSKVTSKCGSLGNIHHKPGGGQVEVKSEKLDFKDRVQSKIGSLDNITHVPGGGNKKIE
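Using a mix of unlabeled (15 uM) and Alexa 594-labeled (0.24 uM) tau K18 P301L, heparin-triggered fibrillization over 6 hr at 37 C was scored by ThT fluorescence.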
VDR inh: Inhibitors of the vitamin D receptor (VDR): qHTS; Potency, µM, for inactives: max response, negative = inhibition, usual class: inhibitors; VDR-SRC2-3 peptide fluorescence polarization, 2 h; Vitamin D3 receptor (Homo sapiens), P11473; 400,000 tested, 0.93% active
Target sequence (P11473 whole entry, looked up): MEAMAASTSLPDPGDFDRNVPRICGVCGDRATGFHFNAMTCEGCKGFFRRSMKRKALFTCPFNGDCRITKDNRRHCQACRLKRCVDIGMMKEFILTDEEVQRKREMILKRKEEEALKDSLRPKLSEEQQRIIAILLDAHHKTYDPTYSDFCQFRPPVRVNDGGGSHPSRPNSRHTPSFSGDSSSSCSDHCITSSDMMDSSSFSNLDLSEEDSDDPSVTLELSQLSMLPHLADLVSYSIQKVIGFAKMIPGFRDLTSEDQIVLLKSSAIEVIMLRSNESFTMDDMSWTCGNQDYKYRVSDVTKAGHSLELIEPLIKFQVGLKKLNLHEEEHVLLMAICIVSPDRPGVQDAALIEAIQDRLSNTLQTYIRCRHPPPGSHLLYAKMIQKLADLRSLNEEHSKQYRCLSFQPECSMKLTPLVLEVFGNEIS
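Measured by FP: displacement of SRC2-3 coactivator peptide from VDR by library compounds, following a two-hour ambient incubation.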
Tau fluor cs: Counterscreen qHTS for Inhibitors of Tau Fibril Formation, Fluorescence Polarization. tau K18 P301L (four-repeat tau fragment) Alexa594 fluorescence, heparin fibrillization. Potency, µM (titrated, usually from 57.7 µM), inactives show top-dose activity change, negative = decrease. 280,000 tested, 0.93% active. AID 1463, 2008; note: nearly all actives have a fitted effect of over 55% in size
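Human K18 P301L tau (15 uM unlabeled plus 0.24 uM Alexa 594-labeled, final) in 100 mM sodium acetate pH 7 was mixed with compound and 20 uM heparin and incubated 6 hr at 37 C.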
Tau fibril FP: qHTS for Inhibitors of Tau Fibril Formation, Fluorescence Polarization; Microtubule-associated protein tau (Homo sapiens), P10636; 280,000 tested, 0.39% active; K18 P301L tau heparin fibrillization, Alexa594 FP, 6 h; Potency, µM (top dose mostly 57.7 µM), without a hit: top-dose activity, negative = inhibition, actives largely listed as inhibitors; note: nearly all actives have a fitted effect of over 55% in size
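Human K18 P301L fragment (15 uM unlabeled plus 0.24 uM Alexa 594-labeled) in 100 mM sodium acetate pH 7 with compound, aggregation induced by 20 uM heparin for 6 hr at 37 C. ThT (30 uM) added for 1 hr, then Alexa 594 FP read.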
PLK1 PBD block: qHTS for Inhibitors of PLK1-PDB (polo-like kinase 1 - polo-box domain): Primary Screen | Serine/threonine-protein kinase PLK1 (Homo sapiens), P53350 | Plk1 PBD binding of FITC phosphopeptide, fluorescence polarization | Potency, µM, inactives show max response, negative = inhibition, usual class: inhibitors | 360,000 tested, 2.8% active | AID 720504, 2013; note: series mostly up to about 57 µM; nearly all actives have a fitted effect of over 65% in size
* hit, by the source's call; [ ] = remark or other dose. Hits are enriched below; roughly 6% of the tested compounds scored in any of these assays. Calls come from the whole dose curve; as a rule, active = well fitted curve in the direction sought with a large enough effect; inconclusive = small, poorly fitted or top-dose-only effect, or another doubt; inactive = no such curve, though single readings can be large; an effect the other way counts as inactive or inconclusive. Unless noted, % is set by controls: 0 for no effect and ±100 for the full control effect; potency is the fitted concentration of half-maximal effect.

Results for O=C(Cn1ncc2c(Cl)cccc21)NCc1cccc(Br)c1 ?
Tau ThT inhib: -11%; VDR inh: 13%; Tau fluor cs: -6%; Tau fibril FP: -8%

How did COc1ccc(NC(=O)C(=O)c2cc(C)n(-c3ccc(C)cc3)c2C)cc1Cl do in these assays?
Tau ThT inhib: -16%; VDR inh: 5%; Tau fluor cs: -23%; Tau fibril FP: 1%

Results for CC(C)C[C@@H]1Cc2[nH]c(=S)[nH]c(=O)c2[C@H](CCc2ccccc2)O1 ?
PLK1 PBD block: -13%

Results for CS(=O)(=O)Nc1cccc(-c2ccc3ncnc(NC4CCNCC4)c3c2)c1 ?
Sfp inh: 18%; VDR inh: -1%

How did Cc1ccc(N=Cc2cc(Br)cc(Cl)c2O)cc1 do in these assays?
Sfp inh: 5%; Tau ThT inhib: 18µM*; VDR inh: -18%; Tau fluor cs: -11%; Tau fibril FP: inconclusive; PLK1 PBD block: -27%

How did Sc1oc(-c2ccccc2)cc1C=Nc1ccccc1 do in these assays?
Sfp inh: -15%; Tau ThT inhib: 8.9µM*; VDR inh: inconclusive; Tau fluor cs: 18µM*[quencher]; Tau fibril FP: 5%; PLK1 PBD block: -9%

How did COc1ccc(N2CCCC2)c(NC(=O)c2ccc([N+](=O)[O-])o2)c1 do in these assays?
Sfp inh: 0%; VDR inh: 79µM*; PLK1 PBD block: 24µM*

Results for CCOC(=O)c1cc2c(nc1N)CCCC2 ?
Sfp inh: -11%; Tau ThT inhib: -6%; VDR inh: -5%; Tau fluor cs: -2%; Tau fibril FP: 4%; PLK1 PBD block: -15%

Results for Cc1cc(Sc2nc(N)ncc2[N+](=O)[O-])ncn1 ?
Sfp inh: 22µM*; Tau ThT inhib: inconclusive; VDR inh: -18%; Tau fluor cs: inconclusive; Tau fibril FP: 3%; PLK1 PBD block: inconclusive

What do the screens show for `CCOC(=O)N1CCN(CCC(=O)c2ccc(Br)cc2)CC1`?
Sfp inh: 50µM*; VDR inh: 18µM*; PLK1 PBD block: 0.67µM*

What do the screens show for `COc1ccc(S(=O)(=O)N(CC(N)=O)C2CCCCC2)cc1Cl`?
Sfp inh: 1%; Tau ThT inhib: 0%; VDR inh: -16%; Tau fluor cs: 0%; Tau fibril FP: 0%; PLK1 PBD block: 12µM*

How did Cc1ccccc1-n1c(-c2ccncc2)n[nH]c1=S do in these assays?
Sfp inh: inconclusive; Tau ThT inhib: -10%; VDR inh: -9%; Tau fluor cs: -9%; Tau fibril FP: -5%; PLK1 PBD block: -16%

What do the screens show for `Cc1cc(C)cc(-n2ccn3c(CC(C)(C)CC(=O)O)nnc3c2=O)c1`?
Tau ThT inhib: 0%; VDR inh: -12%; Tau fluor cs: -6%; Tau fibril FP: 3%

What do the screens show for `S=c1nc(-c2cc(Cl)ccc2Cl)[nH][nH]1`?
Sfp inh: 50µM*; Tau ThT inhib: -5%; VDR inh: inconclusive; Tau fluor cs: -2%; Tau fibril FP: 3%; PLK1 PBD block: 15µM*

What do the screens show for `Cn1c(Sc2ccc(C(=O)O)cc2[N+](=O)[O-])nnc1-c1ccccc1`?
Sfp inh: 10%; Tau ThT inhib: 3%; VDR inh: 79µM*; Tau fluor cs: 6%; Tau fibril FP: 3%; PLK1 PBD block: 4.2µM*

What do the screens show for `Cc1ccc(Cl)cc1NC(=S)Nn1cnnc1`?
Sfp inh: 11%; VDR inh: 79µM*; PLK1 PBD block: 11µM*

What do the screens show for `Cc1ccc(S(=O)(=O)N2CCC(C(=O)Nc3ccc(C)c(Cl)c3)CC2)cc1`?
Tau ThT inhib: -14%; VDR inh: -1%; Tau fluor cs: inconclusive; Tau fibril FP: inconclusive

What do the screens show for `CCOC(=O)Cc1csc(N/N=C/c2cccc([N+](=O)[O-])c2)n1`?
Sfp inh: -19%; VDR inh: -8%; PLK1 PBD block: -2%

Results for CCC(C(=O)Nc1ccc(C(C)C)cc1)n1nc(C)n2c(cc3cc(C)ccc32)c1=O (centres undefined) ?
Tau ThT inhib: -3%; VDR inh: 9%; Tau fluor cs: -2%; Tau fibril FP: inconclusive

How did COc1ccc(/C=C(/C(=O)c2cccs2)N2C=CC=CC2=C(C#N)C#N)cc1 do in these assays?
Sfp inh: 3.5µM*; Tau ThT inhib: 28µM*; VDR inh: inconclusive; Tau fluor cs: -29%; Tau fibril FP: inconclusive; PLK1 PBD block: 6µM*

Results for Cc1ccc(N=C2NC(=O)/C(=C/C=C/c3ccco3)S2)cc1 ?
Sfp inh: inconclusive; Tau ThT inhib: 6.3µM*; VDR inh: inconclusive; Tau fluor cs: inconclusive; Tau fibril FP: inconclusive; PLK1 PBD block: inconclusive

Results for CSc1ccc(CCNC(=O)c2sc3ncccc3c2-n2cccc2)cc1 ?
Tau ThT inhib: -13%; VDR inh: 5%; Tau fluor cs: -18%; Tau fibril FP: 2%

What do the screens show for `CC(C)(C)N/N=C/c1cc(Cl)cc([N+](=O)[O-])c1O`?
Sfp inh: -10%; Tau ThT inhib: -4%; VDR inh: -18%; Tau fluor cs: -8%; Tau fibril FP: 5%; PLK1 PBD block: inconclusive

How did CCC1CN(C(=O)N2CCC(C(=O)Nc3ccccc3F)CC2)c2ccccc2O1 (centres undefined) do in these assays?
Sfp inh: 21%; Tau ThT inhib: -6%; VDR inh: 8%; Tau fluor cs: 2.5µM*[quencher]; Tau fibril FP: 3%; PLK1 PBD block: -20%
